# Shown are actives, neighbours in structure and some others; about 2.4% of the full set was active somewhere.
# Tb PGK inh: T. brucei PGK inhibition | PGK/GAPDH coupled, Kinase-Glo luminescence, 60 min | Potency, µM (titrated, usually from 57.5 µM), inactives show top-dose activity change, negative = inhibition, hits mostly inhibitors | 380,000 compounds, 0.043% hits; also: % is scaled to controls: 0 for no effect and ±100 for the full control effect; nearly all actives have a fitted effect of over 60% in size
#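 Luminescent ATP detection (Kinase-Glo Plus) follows a 60-minute room-temperature incubation, with wells lacking PGK as controls. Buffer: 100 mM TEA (pH 7.6), 5 mM MgCl2, 0.01% Tween-20. Coupling enzyme GAPDH (100 nM final) supplies unstable 1,3-BPG in-well.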
# ELG1 repair inh: inhibitors of ELG1-dependent DNA repair in HEK293T cells; HEK293T ELG1-luciferase reporter, luminescence, 16 h; DNA damage induced by 5-fluorouridine; Potency, µM (top dose mostly 46.1 µM), without a hit: at the highest dose activity change, negative = inhibition, usual class: inhibitors; 330,000 compounds, 2.3% hits; AID 504467; also: % is scaled to controls: 0 for no effect and ±100 for the full control effect; nearly all actives have a fitted effect of over 55% in size
#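 Quantitative HTS, concentration-response format. 2,000 cells/well co-treated with 5-fluorouridine and compound, 16 hr in 5% CO2 at 37 °C; ONE-Glo luminescence read after 30 min.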
# Rango release inh: inhibition of RanGTP-driven Rango-importin beta dissociation | O95149+P62826 | Biochemical FRET Rango-importin beta, RanGTP-induced dissociation | Potency, µM (series often up to 46.1 µM), inactives show at the top dose activity change, negative = inhibition | 340,000 compounds, 0.071% hits; calls by dose curve; also: % of control where 0% means no effect; nearly all actives have a fitted effect of over 45% in size
#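 Two FRET readings bracket the reaction: one 5 min after compound meets Rango–importin beta, another 45 min after RanGTP-RCC1 (0.6 uM Ran, 0.2 uM RCC1, 2 mM GTP) is added. Only the second defines inhibition.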
# Rango-impB inh: prevents formation of the Rango-importin beta complex; Q14974; Rango CFP/YFP FRET sensor + importin beta, 45 min; Potency, µM (titrated, usually from 92.2 µM), inactives show at the highest dose inhibition of complex formation; 340,000 compounds, 0.031% hits; AID 540263; calls by dose curve;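 also: 0% = DMSO wells and 100% = buffer wells lacking importin beta; nearly all actives have a fitted effect of over 15% in size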
#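 FRET biosensor (snurportin 1 IBB flanked by EYFP and cerulean), 50 nM, with compound 5 min, then 0.125 microM importin beta in PBS, 1 mM DTT, 0.02% Tween-20, 0.1% BSA. CFP/YFP ratio read after 45 min at room temperature; pre-read flags interference.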
# PKM2 activator: PKM2 (human) enzyme activation; P14618; 260,000 compounds, 0.34% hits; Potency, µM (series often up to 57.5 µM), for inactives: top-dose activation, usual class: activators; purified PKM2, Kinase-Glo ATP luminescence, activation; response scale: 0% is enzyme alone, no compound; also: % is scaled to controls: 0 for no effect and ±100 for the full control effect; nearly all actives have a fitted effect of over 55% in size
# Target sequence (P14618 whole entry, looked up): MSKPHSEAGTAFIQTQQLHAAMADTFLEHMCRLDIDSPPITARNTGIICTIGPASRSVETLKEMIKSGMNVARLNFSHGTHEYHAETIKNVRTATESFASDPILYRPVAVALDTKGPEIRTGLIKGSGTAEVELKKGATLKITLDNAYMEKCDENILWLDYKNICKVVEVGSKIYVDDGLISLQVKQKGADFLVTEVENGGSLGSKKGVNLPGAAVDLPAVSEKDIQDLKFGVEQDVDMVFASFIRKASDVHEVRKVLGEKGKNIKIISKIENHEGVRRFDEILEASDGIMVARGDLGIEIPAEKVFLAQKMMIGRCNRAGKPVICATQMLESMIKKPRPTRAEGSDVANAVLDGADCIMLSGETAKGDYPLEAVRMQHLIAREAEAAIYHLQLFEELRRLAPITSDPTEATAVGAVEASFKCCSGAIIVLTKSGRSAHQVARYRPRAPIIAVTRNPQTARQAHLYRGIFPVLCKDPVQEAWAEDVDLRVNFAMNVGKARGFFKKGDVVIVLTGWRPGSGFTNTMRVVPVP
#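 Kinase-Glo luminescence reports ATP generated from ADP (0.1 mM) and PEP (0.5 mM) by purified hPK-M2 after 1 h at room temperature, pH 7.2 imidazole buffer; intermediate enzyme activity allows detecting inhibitors and activators.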
# Tb PFK inh-1: T. brucei PFK enzyme inhibition; O15648; T. brucei PFK, ADP-Glo luminescence; Potency, µM (series often up to 57.5 µM), for inactives: at the highest dose activity, negative = inhibition, actives largely listed as inhibitors; 330,000 compounds, 0.17% hits;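 also: 0% = uninhibited 1x PFK enzyme wells and -100% = no-enzyme wells; nearly all actives have a fitted effect of over 60% in size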
#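 Luminescent ADP detection (ADP-Glo, two-step: ATP depletion then ADP-to-ATP conversion for luciferase) reported PFK activity after 45 min room-temperature reaction of 1.25 nM enzyme with 0.5 mM F6P and 0.1 mM ATP at pH 8.0.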
# Tb PFK KinaseGlo: Tb phosphofructokinase inhibition, orthogonal luminescence. shares compounds with Tb PFK inh-1. Tb PFK enzyme, ATP depletion, Kinase-Glo Plus luminescence. Potency, µM (titrated, usually from 57.5 µM), for inactives: at the highest dose inhibition. 1,100 compounds, 47% hits. AID 504636; calls by dose curve; also: nearly all actives have a fitted effect of over 60% in size
# Tb PFK inh-2: validation of T. brucei phosphofructokinase inhibitors. shares compounds with Tb PFK inh-1. purified T. brucei PFK, ADP-Glo luminescence, 45 min. Potency, µM (doses to about 57.5 µM), for the others: top-dose activity change, negative = inhibition, actives largely listed as inhibitors. 1,100 compounds, 41% hits;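 also: plate controls were full PFK enzyme control for no effect and no enzyme control for full effect; nearly all actives have a fitted effect of over 60% in size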
# * = called active by the depositor; i = inactive; ? = inconclusive; · = no result given; [ ] = another dose, or the depositor's remark. Unless noted, calls follow the shape of the dose curve; as a rule, active = well fitted curve in the direction sought with a large enough effect; inconclusive = small, poorly fitted or top-dose-only effect, or another doubt; inactive = no such curve, though single readings can be large; an effect the other way counts as inactive or inconclusive. Potency is read from the fitted curve at half-maximal effect.
SMILES,Tb PGK inh,ELG1 repair inh,Rango release inh,Rango-impB inh,PKM2 activator,Tb PFK inh-1,Tb PFK KinaseGlo,Tb PFK inh-2
COc1ccc(S(=O)(=O)N(C)C[C@H]2Oc3c(NC(=O)NC4CCCCC4)cccc3C(=O)N([C@H](C)CO)C[C@@H]2C)cc1,i,?,0%,-2%,·,3%,·,·
COc1ccc(OC)c(NC(=O)COC(=O)c2cc3c(s2)CCC3)c1,?,23%,-24%,?,?,?,?,?
C/C(=C/C=C/[C@@H](C)C(=O)O)[C@H]1CN[C@H](C(=O)O)[C@H]1CC(=O)O,3%,?,10%,?,-1%,3%,·,·
O=C(Nc1nnc(-c2ccccc2)s1)c1ccccc1O,0%,?,-2%,3%,·,?,-28%,?
CN(C)C=Nc1ccc(Cl)c(Cl)c1,4%,6%,15%,13%,-3%,27µM*,12%,-8%
CN(C)C(=O)Oc1ccc2oc(=O)cc(-c3cc4ccccc4o3)c2c1,-3%,-28%,6%,-1%,-1%,-1%,·,·
C/C(=N/OC(=O)N(C)C)c1ncc(C(F)(F)F)cc1N1CCOCC1,-2%,14%,14%,1%,-2%,-7%,·,·
O=[N+]([O-])c1cccc(C2N3CCCN23)c1 (stereo not drawn),·,9%,30%,0%,-4%,1%,·,·
Cc1ccccc1NC(=O)CCl,-11%,-26%,-13%,-1%,-4%,1%,·,·
O=c1ccc2cc(O[C@@H]3O[C@@H](CO)[C@H](O)[C@@H](O)[C@@H]3O)c(O)cc2o1,-1%,-1%,?,?,·,0%,·,·
CN1CCN(c2ccc(C(N)=O)cc2[N+](=O)[O-])CC1,-4%,13%,-4%,-1%,3%,3%,·,·
CC(=O)c1ccc(NC(=O)c2cc(CC(C)C)on2)cc1,3%,?,14%,-4%,-20%,0%,·,·
CCCc1ccc(OCC(=O)Nc2ccc(Cl)cc2C(=O)c2ccccc2)cc1,1%,·,·,·,·,·,·,·
Nc1cc(N)cc(C(=O)Nc2ccc3c(c2)C(=O)NC3=O)c1,i,1%,10%,-3%,·,?,?,?
CCOc1c(Cl)cc(CNc2ccc(S(N)(=O)=O)cc2)cc1OC,-3%,?,25%,6%,0%,0%,·,·
Cc1noc(C(=O)Nc2sc3c(c2C#N)CCC3)c1Cl,-1%,6%,-27%,?,-6%,1%,·,·
CCOP(=O)(CC(C(C)=O)C(O)c1ccccc1)OCC (stereo not drawn),-11%,?,1%,1%,-13%,-2%,·,·
Cc1cc(C)cc(N2C(=O)NC(=O)/C(=C\C=C\c3ccco3)C2=O)c1,-5%,?,-33%,?,3%,?,11µM*,21µM*
C=CCc1cc(C)ccc1OCCCC(C(=O)OCC)C(=O)OCC,-1%,1%,-3%,1%,0%,-3%,·,·
COc1ccc(OC(=O)N(C)C[C@H]2OCc3cnnn3CCCC(=O)N([C@H](C)CO)C[C@@H]2C)cc1,-5%,·,·,·,·,·,·,·
O=C(Cc1ccccc1)Oc1ccc([N+](=O)[O-])cc1,-1%,5%,-2%,-3%,2%[11.5 µM],1%,·,·
CCCCn1c(=O)c(C(=O)NCc2ccc(Cl)cc2)c(O)c2ccccc21,-1%,-19%,-8%,-5%,12%,-1%,·,·
O=C(O)c1cc(N2N=C(C(F)(F)F)/C(=C/C=C/c3ccco3)C2=O)ccc1Cl,?,-2%,-23%,?,2%,17µM*,4.8µM*,5.4µM*
CCOC(=O)C1C2NC(=O)N(Cc3ccccc3)C1(C)Oc1c(OC)cccc12 (stereo not drawn),1%,-6%,22%,4%,16%,5%,·,·
CC(C)NC(=S)NNc1nc2ccccc2s1,0%,0%,-3%,2%,-23%,?,8.5µM*,7.6µM*
SMILES,Tb PGK inh,ELG1 repair inh,Rango release inh,Rango-impB inh,PKM2 activator,Tb PFK inh-1,Tb PFK KinaseGlo,Tb PFK inh-2
CC(C)CCNC(=O)c1c(N)n(CC2CCCO2)c2nc3ccccc3nc12 (stereo not drawn),-7%,?,?,?,3%,-2%,·,·
O=C(Nc1ccc2c(c1)OCCO2)c1cccn(Cc2cccc([N+](=O)[O-])c2)c1=O,-12%,·,·,·,·,·,·,·
NS(=O)(=O)c1ccc(NC(=O)Nc2ccc(Cl)cc2)cc1,i,?,6%,1%,8%,12µM*,6µM*,11µM*
O=c1c2ccccc2cnn1Cc1n[nH]c(=S)n1C1CC2CCC1C2 (stereo not drawn),-4%,?,-1%,5%,-5%,-1%,·,·
Cc1ccc(CC(=O)NNC(=O)c2ccncc2)cc1C,-2%,1%,27%,-5%,·,?,13µM*,21µM*
COc1ccc(S(=O)(=O)NNC(=O)c2cc3cc4ccccc4nc3s2)cc1,-1%,-3%,-2%,0%,-10%,?,-35%,?
CCCCc1nn2c(=O)cc(COC(=O)Cc3ccccc3)nc2s1,-5%,·,·,·,·,·,·,·
Cc1cc(C)c(OCC(=O)Nc2cc(C(=O)O)cc(C(=O)O)c2)cc1C,0%,-16%,-9%,-4%,-2%,21µM*,8.5µM*,19µM*
COc1cc(-c2cc(=O)c3c(O)c(OC)c(OC)c(O)c3o2)ccc1O,-15%,0%,-5%,-1%,2%,?,6µM*,9.5µM*
O=C1OC(Nc2ccc(F)c([N+](=O)[O-])c2)c2ccccc21 (stereo not drawn),-8%,-8%,1%,-1%,4%,15µM*,21µM*,?
Cc1cc(NC(=O)C(Cl)(Cl)Cl)no1,-9%,4%,1%,2%,0%,0%,·,·
Cc1ccc(-c2c[n+](Cc3cccc(Cl)c3)c3n2CCC3)cc1,-7%,10µM*,4%,2%,-6%,?,?,?
Cc1ccc(NC(=O)OC(C)CNC(=O)Oc2cccc(C)c2)cc1 (stereo not drawn),0%,?,2%,0%,14%,4%,·,·
Cc1nn(C)cc1/C=N\NC(=O)c1ccc(Cn2cc(Cl)cn2)cc1,-3%,-2%,8%,0%,-4%,27µM*,9.5µM*,?
Cc1nc2cc(NC(=O)COc3ccc(C#N)cc3)ccc2n1-c1ccccc1,6%,?,-12%,0%,-1%,21µM*,?,?
C=C(C)C(=O)Nc1cccc(C2=NOC3(C2)C[C@H](C(N)=O)N(C(=O)c2ccccc2C(=O)c2ccccc2)C3)c1 (stereo partly drawn),?,?,4%,-3%,-9%,11µM*,0.67µM*,0.85µM*

# Assay outcomes: PubChem, National Center for Advancing Translational Sciences (NCATS)
